ALOX12 inh – blocks human arachidonate 12S-lipoxygenase; AID 1671190; hit rate 1.1% among 580,000; P18054; purified 12hLO, xylenol orange hydroperoxide absorbance; Potency, µM (top dose mostly 108 µM), usual class: inhibitors
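Purified human 12hLO at 150 nM in 25 mM Hepes, 0.01% Triton X-100, pH 7.0, preincubated 15 min at room temperature with compound. Reaction started with 40 uM arachidonic acid, 30 min at room temperature. Hydroperoxide measured by Fe-xylenol orange, 573/405 nm absorbance ratio.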
A549 tox – A549 cytotoxicity, counter-screen for Nrf2 inhibitors. Potency, µM (series often up to 46 µM), hits mostly inhibitors. A549 ARE-Fluc cells, CellTiter-Fluor viability, 18-24 h. hit rate 0.16% among 390,000
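Cytotoxicity counterscreen: CellTiter-Fluor fluorescence was measured in A549 ARE_Fluc cells after 18-24 h of compound exposure in a concentration series. The subsequent BugLite luminescent read reports ARE-luciferase activity.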
ERG-DNA inh – blocks human ERG Ets domain binding to DNA | fluorescence polarization, His-ERG Ets domain / labelled DNA | P11308 | hit rate 0.028% among 370,000 | AID 624246 | Potency, µM (top dose mostly 76.9 µM), hits mostly inhibitors; active means well fitted inhibition curve with a large enough effect in the polarisation, with a control signal flat; inconclusive means small, poorly fitted or top-dose-only effect, or effect the other way, or a change in a side signal; inactive means no such curve, though single readings can be large or run the other way; the % refers to the polarisation;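 further: polarization taken with two DNA probes labelled with fluorescein and Texas red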
Target sequence (P11308 whole entry, looked up, the tested form may be a part): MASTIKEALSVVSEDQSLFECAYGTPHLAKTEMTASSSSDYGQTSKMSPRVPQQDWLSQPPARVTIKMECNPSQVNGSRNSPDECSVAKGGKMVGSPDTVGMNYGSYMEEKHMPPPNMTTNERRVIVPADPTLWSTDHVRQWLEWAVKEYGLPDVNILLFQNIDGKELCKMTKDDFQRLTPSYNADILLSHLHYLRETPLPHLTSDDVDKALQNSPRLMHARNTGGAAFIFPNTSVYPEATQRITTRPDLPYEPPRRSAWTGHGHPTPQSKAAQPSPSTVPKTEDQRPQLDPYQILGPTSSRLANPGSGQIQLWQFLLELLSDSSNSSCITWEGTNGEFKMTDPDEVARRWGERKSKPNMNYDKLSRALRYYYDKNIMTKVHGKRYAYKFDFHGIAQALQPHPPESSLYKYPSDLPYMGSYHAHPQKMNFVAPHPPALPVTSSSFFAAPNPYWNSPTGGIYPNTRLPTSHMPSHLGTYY
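His-tagged ERG Ets domain (1 uM in the protein solution; 300mM KCl, 50mM Tris-HCl, 1mM EDTA, 1mM DTT, pH 7.5) received compound, then a probe mix of 5 nM fluorescein-DNA and 100nM Texas-615-DNA. Fluorescence polarization was read for both dyes.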
Nrf2 activator – activators of Nrf2 (ARE) signaling. AREc32 ARE-luciferase reporter (MCF7-derived line), luminescence, 24 h. Potency, µM (doses to about 46.1 µM), most hits filed as activators. hit rate 0.31% among 410,000; further: nearly all actives have a fitted effect of over 65% in size
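Steps: seed AREc32_Fluc cells (1000/well, 5% FBS OPTI-MEM); incubate overnight at 37 deg C; add 23 nL compound; incubate 24 hr; add Steady-Glo; hold 30 min RT; read luminescence.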
Nrf2 inh – blocks Nrf2 signaling; AID 504444; Potency, µM (highest dose often 46 µM), most hits filed as inhibitors; A549 ARE-Fluc reporter, luciferase luminescence, 18-24 h; hit rate 2.1% among 360,000; further: nearly all actives have a fitted effect of over 60% in size
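Reporter: ARE-Fluc in A549. Exposure: 18-24 h, 37 °C, 5% CO2, 5% FBS OPTI-MEM. Readouts: fluorescent cytotoxicity (CellTiter-Fluor), then luminescent Nrf2 signal after BugLite.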
LDHA inh – inhibitors of human lactate dehydrogenase A. P00338. purified LDHA, NADH/diaphorase-resazurin fluorescence; active compounds read low. activity change, % (values are at about 110 or 230 µM). hit rate 0.15% among 480,000. AID 1347041; in the data active means activity change below about -30%; inconclusive means mostly about -25% to -30%
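Human LDH5 (2 nM) was incubated with 0.06 mM NADH and 0.2 mM pyruvate for 5 min at room temperature in Tris pH 7.4. Remaining NADH was coupled through diaphorase/resazurin, and resorufin fluorescence was read at 0 and 20 min.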
Hits are given with their value; i = inactive; ? = inconclusive; nt = no result shown; ! = not active in a repeat; [ ] = dose if it differs, or a comment. Most compounds without a hit are left out; they make up all but 2.7% or so of the library. Unless noted, the call rests on the fitted dose curve; in most records, active means well fitted curve in the direction sought with a large enough effect; inconclusive means small, poorly fitted or top-dose-only effect, or another doubt; inactive means no such curve, though single readings can be large; an effect the other way counts as inactive or inconclusive.

SMILES | ALOX12 inh | A549 tox | ERG-DNA inh | Nrf2 activator | Nrf2 inh | LDHA inh
c1ccc(C2=NN(c3ccccc3)CC2)cc1 | i | i | i | i | ? | i
NC(=O)c1ccccc1NC(=S)NC(=O)c1ccc(Br)o1 | ? | i | i | 14.1µM | ? | i
c1cc2c3c(cccc3c1)/C(=N/OCC1CO1)C2 (stereo not given) | i | nt | nt | nt | nt | -31
Cn1cccc1/C=C1\Cc2ccccc2C1=O | i | i | i | 11µM | i | i
Cc1cn[nH]c1 | 3.43µM! | i | i | i | i | i
FC(F)(F)c1cccc(N2CCN(C(=S)NC3CCCC3)CC2)c1 | i | i | i | i | 23µM | i
O=C(CCc1ccccc1)NC(NC(=S)Nc1ccc(Br)cc1)C(Cl)(Cl)Cl (stereo not given) | i | ? | nt | i | 9.2µM | i
O=C(CCl)NCCCN(C(=O)C(Cl)Cl)c1ccc([N+](=O)[O-])cc1 | i | ? | i | 11µM | ? | i
Cc1cc(C)cc(NC(=O)CCn2c(=O)c3cccn3c3ccccc32)c1 | i | i | i | i | 16.4µM | i
CC(C)C(=O)N1N=C(c2ccc(NS(C)(=O)=O)cc2)CC1c1cccs1 (stereo not given) | i | ? | i | i | i | i
Cc1ccc(C2C3=C(CCCC3=O)Nc3[nH]n(-c4ccccc4)c(=O)c32)cc1 (stereo not given) | ? | nt | nt | nt | nt | i
CC(=O)Nc1ccc(SCC(=O)c2ccc3c(c2)CCC3)cc1 | ? | nt | nt | nt | nt | i
CCOc1cc(C)c(-c2onc(C(F)(F)F)c2-c2csc(C)n2)c(O)c1 | i | 26µM | i | i | ? | i
Cc1ccc(-c2ccc(C(N)=O)o2)cc1 | i | nt | nt | nt | nt | i
C[S+](=O)([O-])N1CCCC2(C1)C(=NC1CCCC1)NC(=O)N2c1cc(F)cc(F)c1 (stereo not given) | 89µM | nt | nt | nt | nt | nt
Cc1ccccc1C(=O)NC(=S)Nc1ccccc1C(=O)O | 44.7µM | i | i | i | i | i
COc1ccc2[nH]cc(/C=C/c3cc[n+](C)cc3)c2c1 | ? | ? | i | i | 10µM | i
CN(C)c1ccc(C=Cc2ccnc3c(O)cccc23)cc1 | 11.2µM | nt | nt | i | nt | i
CC1CCCN(CC2CCCN2)C1 (stereo not given) | ? | nt | nt | nt | nt | i
N#CC1=C(N)OC2=C(C(=O)CC(c3ccccc3Cl)C2)C1c1ccc(Cl)cc1 (stereo not given) | 16µM | nt | nt | nt | nt | i
O=C(Nc1nc(-c2ccc(Cl)s2)cs1)c1ccc(F)cc1 | ? | nt | nt | nt | nt | i
O=C(NC(=S)Nc1ccccc1C(=O)O)c1ccc2ccccc2c1 | 25.1µM | i | i | i | ? | i
Cc1c(C=O)c(C)n(C)c1C | i | nt | nt | nt | nt | i
COc1ccccc1N(C)S(=O)(=O)c1ccc(C(=O)Nc2ccc3nc(C)sc3c2)cc1 | i | i | i | i[9.22 µM] | 18.4µM | i
Cc1ccccc1Cn1nc(C)c(NC(=O)c2noc3c2CC(C(C)(C)C)CC3)c1C (stereo not given) | i | i | i | i | 8.2µM | i
SMILES | ALOX12 inh | A549 tox | ERG-DNA inh | Nrf2 activator | Nrf2 inh | LDHA inh
O=C(Nc1cccc2nsnc12)c1cccs1 | i | i | i | 7.9µM | ? | i
COc1ccc(CNC(=O)C(C)n2nc(C)c3c(C)n(-c4ccc(C)cc4)nc3c2=O)cc1 (stereo not given) | i | i | i | i | ? | i
Cc1ccc(NC(=O)C2=Cc3sc4c(c3CS2)CCCC4)cc1C | 7.08µM | nt | nt | nt | nt | i
O=C(NCc1ccccc1)C(c1ccccc1)n1c(=O)c(-c2ccco2)nc2ccccc21 (stereo not given) | ? | nt | nt | nt | nt | i
CCOC(=O)CSc1nc2c(c(=O)[nH]c(=O)n2C)n1Cc1cccc(Br)c1 | ? | nt | nt | nt | nt | i
O=C(NC(=S)Nc1ccc2c(c1)OCCO2)c1ccc(F)cc1Cl | i | i | i | i | i | i
O=C(Nc1ccccc1)c1ccc(S(=O)(=O)NCC2CCCO2)cc1 (stereo not given) | i | i | nt | i | i | i
S=C(NCCc1c[nH]c2ccccc12)Nc1ccc(Br)cc1 | 32µM | nt | nt | nt | nt | i
COC(=O)c1ccccc1NC(=S)NC(=O)c1ccc(C)cc1 | 35.5µM | i | i | i | ? | i
O=C(NCc1ccco1)Nc1ccc2nsnc2c1 | i | i | i | 22µM | i | i
CCCCNC1c2ccccc2C(=O)N1Cc1ccccc1 (stereo not given) | 39.8µM | i | i | i[9.22 µM] | i | i
COc1cc(/C=C/c2nc(-c3ccccc3)nc(-c3ccccc3O)n2)cc(OC)c1OC | i | nt | nt | nt | nt | i
Cc1cc(C)cc(C(=O)Nc2ccc(NC(=O)c3cccs3)cc2)c1 | nt | ? | i | i | 18µM | i
CC(C)NC[C@@H](O)c1ccc(NS(C)(=O)=O)cc1 | i | nt | nt | nt | nt | i
Cc1ccc([C@H]2N[C@]3(CCCN(Cc4cccn4C)C3=O)[C@H]3C(=O)N(Cc4ccccc4)C(=O)[C@@H]23)cc1 | ? | nt | nt | i | nt | i
CCCCCn1c(=O)[nH]c2cc(C(=O)N3CCN(c4ccc(C(C)=O)cc4)CC3)ccc2c1=O | i | i | i | i | 21µM | i
Oc1ccc(-n2cccc2/C=N/n2cnnc2)cc1 | i | i | i | i[9.22 µM] | i | i
CCOC(=O)c1cc(-c2cccs2)nc2c1c(C)nn2-c1ccccn1 | i | i | i | i | 23µM | i
COc1ccc(C(=O)NC(=S)Nc2cccc(S(=O)(=O)N3CCOCC3)c2)cc1 | 28µM | i | i | i | i | i
C[n+]1c2n(c3ccccc31)N=C(c1ccc(Cl)cc1)CS2 | i | nt | i | ? | ? | i
Cc1ccc(C(=O)NCC(=O)N(C)Cc2ccc(-c3ccc(Br)cc3)o2)cc1 | ? | nt | nt | nt | nt | i
COc1ccccc1N(C(=O)CCl)c1cn(C(C)=O)c2ccccc12 | i | i | i | ? | 23µM | i
N#Cc1nc(-c2ccco2)oc1N1CCN(C(=O)c2ccc(Cl)cc2Cl)CC1 | i | nt | nt | nt | nt | i
Cc1c(-c2ccccc2)oc2c(C(=O)OCC(=O)Nc3ccccc3F)cccc2c1=O | i | nt | nt | nt | nt | i
Clc1ccccc1OCCCCN1CCCC1 | ? | i | i | i | i | i
SMILES | ALOX12 inh | A549 tox | ERG-DNA inh | Nrf2 activator | Nrf2 inh | LDHA inh
COc1ccc(-c2c(C)c3cc(OC(C)=O)ccc3oc2=O)cc1 | i | nt | nt | nt | nt | i
CCc1c(C)nc2nncn2c1NCc1ccc(OC)cc1 | i | i | i | i | ? | i
CC(=O)Nc1ccc(C(=O)CSc2ncnc3sccc23)cc1 | ? | nt | nt | nt | nt | i
Cc1ccc(C(=O)NC(=S)Nc2ccc3c(c2)OCCO3)c(C)c1 | 12.6µM | i | i | i | i | i
O=C(Nc1ccccc1Sc1ccccc1)C1CCCC1 | i | nt | nt | nt | nt | i
O=C(NC1CCCC1)c1ccc(Cl)s1 | i | i | i | i | i | i
